# Data: PubChem BioAssay (NCI)
# About 83,000 compounds went through this panel and 20% of them were active in at least one assay; those are over-represented in the sample as a whole.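 Values shown are percent growth following 48 h exposure of cells in 96-well plates to a single concentration of compound; below 10 was considered active.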 A number with no mark means an inactive call. The source made the active and inactive calls.
# Key:
# Assay in all cases: NCI-60 one-dose screen, 48 h (100 = growth as untreated, 0 = no growth, -100 = all killed)
# Details in all cases: 10 µM
# [1] = system: HCT-15 colon
# [2] = system: HT29 colon
# [3] = system: SNB-75 CNS
# [4] = system: SNB-19 CNS
# [5] = system: U251 CNS
# [6] = system: PC-3 prostate
# [7] = system: SK-MEL-5 melanoma
# [8] = system: LOX IMVI melanoma
# [9] = system: SK-MEL-28 melanoma
SMILES,growth [1] [%],growth [2],growth [3] [%],growth [4] [%],growth [5] [%],growth [6] [%],growth [7],growth [8],growth [9] [%]
CC(C)/C=N/NC(N)=S,90.6,62.2%,81.3,98.3,80.8,55.1,97.2%,96%,99.2
CCCCCCN=C(N)CCCCCCCCCCC(N)=NCCCCCC,31.8,14%,23.8,18.4,14.8,23.8,20%,37.2%,55.8
CCN1CCN(c2nc(NNC(=O)c3cccc(OC)c3)nc(N3CCN(C(c4ccccc4)c4ccccc4)CC3)n2)CC1,15.4,9.36% (active),61.9,78.1,41.8,41.9,53.5%,7.34% (active),63.2
CNC(=O)c1cc(Oc2ccc(NC(=O)Nc3ccc(Cl)c(OC(C)C)c3)c(F)c2)ccn1,41.4,41.6%,75.3,66.3,58.8,32.4,4.12% (active),45.2%,70.7
Cc1ccc2c(c1)-c1cc(C)nn1-c1ccc(C#N)cc1O2,38.7,20%,48.8,68.6,46.9,66.2,75.9%,49.4%,70.3
O=C(Nc1ccc(CN2CCOCC2)cc1)c1ccc(-c2cc(Cl)ccc2Cl)o1,17,2.85% (active),48,54.7,32.4,41.4,37.1%,4.07% (active),41.4
COc1ccc(C2=NNC(c3sc(Cl)nc3Cl)C2)cc1 (stereo not drawn),34.2,85.9%,101,95.6,93.7,89.6,54.6%,9.86% (active),98.9
